Data from PubChem BioAssay AID571 (The Scripps Research Institute Molecular Screening Center, 2007).
Out of some 65,000 compounds screened, about 640 (0.98%) were called active. Shown is part of a subset that was picked to be rich in actives. A number with no mark means an inactive call.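 Rule for the calls: active = inhibition above a set limit, the mean inhibition across every tested compound plus 3 SD (cut at about 29% in these data); inactive = the rest.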

The molecules below were run against 5-hydroxytryptamine receptor 1E (Homo sapiens) (UniProt P28566) (assay: 5-HT1E receptor antagonists, primary screen, cell-based, HTS (AID 571;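 note: signal is the 460 over 535 nm emission ratio of beta-lactamase substrate; 0% = agonist plus DMSO wells and 100% = wells without agonist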)). Details: CHO 5-HT1E Ga15 NFAT-bla reporter, FRET, antagonist; at 6 µM; active compounds read high.
Sequence of 5-hydroxytryptamine receptor 1E (Homo sapiens) (P28566 whole entry, looked up): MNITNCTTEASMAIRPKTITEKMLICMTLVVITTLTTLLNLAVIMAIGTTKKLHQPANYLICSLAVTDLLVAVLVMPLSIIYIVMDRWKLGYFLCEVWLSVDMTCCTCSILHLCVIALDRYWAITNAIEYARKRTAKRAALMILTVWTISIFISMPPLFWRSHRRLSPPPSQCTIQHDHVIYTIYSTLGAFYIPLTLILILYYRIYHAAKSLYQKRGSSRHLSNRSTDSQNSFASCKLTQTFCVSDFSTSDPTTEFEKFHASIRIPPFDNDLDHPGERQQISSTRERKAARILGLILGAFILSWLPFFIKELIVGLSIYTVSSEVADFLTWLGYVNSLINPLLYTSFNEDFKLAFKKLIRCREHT
With `CC1(C)Oc2ccc3ccc(=O)oc3c2/C(=C/NCCO)C1=O` the inhibition was -8.4%. `Cc1cc(=O)oc(C)c1C(=O)NC1CC(C)(C)NC(C)(C)C1` was tested, and the inhibition was -4.29%. With `CC[C@]1(O)C[C@@H]2CN(CCc3c([nH]c4ccccc34)[C@@](C(=O)OC)(c3cc4c(cc3OC)N(C)[C@H]3[C@@](O)(C(=O)OC)[C@H](OC(C)=O)[C@]5(CC)C=CCN6CC[C@]43[C@@H]65)C2)C1` the inhibition was 73.5% (active). Work on `Cc1ccc(Nc2cc(=O)n(C3CCCCC3)c(=O)[nH]2)cc1C` yielded an inhibition of -5.13%. With `Cc1ccc(-n2ncc3c(=O)[nH]cnc32)c(C)c1` the inhibition was 13%. `CCc1nc(Nc2ccc3nccnc3c2)c2oc3ccccc3c2n1` was tested, and the inhibition was 51.6% (active). `CN1CCN(Cc2nc3c(c(=O)n(C)c(=O)n3C)n2Cc2cccc3ccccc23)CC1` gave an inhibition of 1.52%. For `CC(C)OCCCNc1ncnc2c1[nH]c1ccc(F)cc12`, the inhibition was 35% (active). Molecule `Cc1cn(C2C=CC(CO)O2)c(=O)[nH]c1=O` (configuration not stated) has an inhibition of -4.28%. `CCn1c2c(c3ccc(OC)cc31)CCCC2=O` was tested, and the inhibition was 4.52%. For `Cc1cc(C(=O)OCC(=O)c2c(N)n(C)c(=O)n(C)c2=O)c(C)o1`, the inhibition was -2.61%. Molecule `COc1ccc(NC2CC(=O)N(C)C2=O)cc1` (configuration not stated) has an inhibition of -0.34%. With `Cc1noc(C)c1S(=O)(=O)N1CCCC(C(=O)Nc2nccs2)C1` (configuration not stated) the inhibition was 6.69%. `COc1cc(C(=O)N(Cc2ccc(N(C)C)cc2)C2CCS(=O)(=O)C2)cc(OC)c1OC` (configuration not stated) showed an inhibition of -0.54%. `COc1ccc(C(=O)NCCc2ccc(S(N)(=O)=O)cc2)cc1OC` showed an inhibition of 12.5%. `COCC(C)n1c(SCc2ccc(C(=O)OC)o2)nc2ccccc2c1=O` (configuration not stated) was tested, and the inhibition was 24.9%. In the case of `COc1ccccc1N1CCN(C(=O)CN(Cc2ccc(Cl)cc2)S(C)(=O)=O)CC1`, the inhibition is reported as -2.25%. For `Cn1c(=O)[nH]c(=O)c2c1nc(N1CCN(CCO)CC1)n2CCSc1nc2ccccc2s1`, the inhibition was -9.93%. `CCOc1cc(CN2CCN(C(=O)CC(C)C)CC2)ccc1OC` gave an inhibition of -2.34%. `Nc1ccc(-c2nnc(-c3ccc(-c4ccccc4)cc3)o2)cc1` gave an inhibition of -0.45%. For `NC(=O)CSc1oc(-c2cccs2)nc1S(=O)(=O)c1ccccc1`, the inhibition was 1.39%. In the case of `Cc1cccc(-n2nc3c(c2NC(=O)c2ccc(Br)o2)CSC3)c1C`, the inhibition is reported as -0.62%. Work on `CCOc1ccc(C(=O)Nc2ccncc2)cc1` yielded an inhibition of 5.74%. In the case of `Cc1c(C(=O)NCCN2CCOCC2)sc2nc(-c3ccc(F)cc3)cn12`, the inhibition is reported as -2.05%. In the case of `CCC1(C)Cc2c(sc3nc4n(c(=O)c23)CCCS4)CO1` (configuration not stated), the inhibition is reported as 7.47%. For `Cc1ccc(-n2ncc3c2ncn2nc(-c4ccco4)nc32)c(C)c1`, the inhibition was 40% (active). In the case of `CC(C)c1nc(N2CCOCC2)c(C#N)c2c1COC(C)(C)C2`, the inhibition is reported as 10.4%. In the case of `CCOC(=O)c1c(C)oc2ccc(OCC(=O)N(CC)CC)cc12`, the inhibition is reported as -6.18%. For `CCOc1ccc(NC(=O)Nc2cc(C)on2)cc1`, the inhibition was -2.74%. In the case of `CCSC(C)CC1C/C(=N/O)c2c(C)noc2C1` (configuration not stated), the inhibition is reported as 21.4%. `FC(F)Oc1ccccc1C1CC(c2ccc(Br)s2)Nc2ncnn21` (configuration not stated) showed an inhibition of 12%. `CC1CC(C)CN(CC(=O)Nc2ccc(S(N)(=O)=O)cc2)C1` (configuration not stated) was tested, and the inhibition was -5.33%. `c1cnn(-c2cc(N3CCOCC3)ncn2)c1` showed an inhibition of -8.12%. `CCN1CCCC1CNc1ncnc2c1[nH]c1ccc(F)cc12` (configuration not stated) gave an inhibition of -8.46%. Molecule `N#Cc1nc(-c2ccc(OCc3ccccc3)cc2)oc1NCCCN1CCOCC1` has an inhibition of 0.01%. `COCCNC(=O)CN(C(=O)CCC(=O)Nc1cc(C)on1)c1ccc(C)cc1C` was tested, and the inhibition was -0.23%. `O=C(Nc1cccc(F)c1)c1ccc(S(=O)(=O)N2CCCC2)cc1` showed an inhibition of -2.92%. For `Cc1cc(NC(=O)c2cc(-c3cccs3)on2)nn1Cc1ccc(Cl)cc1`, the inhibition was -7.29%. Molecule `CC(=O)C1C(c2ccc(Cl)cc2)NC(=O)NC1(O)C(F)(F)F` (configuration not stated) has an inhibition of 6.15%. With `CCc1nnc(NC(=O)c2nc3nccc(C)n3n2)s1` the inhibition was -0.48%. `Cn1cnc2c1c(=O)n(Cc1c(Cl)cccc1Cl)c(=O)n2C` showed an inhibition of 5.12%. `COc1ccccc1N1CCN(Cc2nnnn2CCc2ccccc2)CC1` was tested, and the inhibition was -0.82%. Work on `CCCCOC(=O)c1ccc(N2C(=O)CC(N3CCN(C/C=C/c4ccccc4)CC3)C2=O)cc1` (configuration not stated) yielded an inhibition of -8.79%. In the case of `c1ccc(-c2oc3ncnc(N4CCOCC4)c3c2-c2ccccc2)cc1`, the inhibition is reported as -16.4%. `CC(C)(C)C(=O)CCN1C(=O)C2(OCCO2)c2ccccc21` gave an inhibition of -0.27%. Work on `Cc1ccc(-c2noc(CSc3nnnn3-c3ccccc3)n2)cc1` yielded an inhibition of 4.04%. For `CN1CCCC(OC(=O)COc2ccc(Br)cc2)C1` (configuration not stated), the inhibition was -15.4%. Work on `OCc1n[nH]c(CO)n1` yielded an inhibition of 6.12%. `Cc1nn(Cc2ccc(Cl)c(Cl)c2)c(C)c1NC(=O)c1cc(C2CC2)on1` was tested, and the inhibition was 34.3% (active). `COCCNC(=O)C(C#N)c1nc2ccccc2nc1N1CCN(Cc2ccc3c(c2)OCO3)CC1` (configuration not stated) gave an inhibition of 2.9%. `COc1ccc(Nc2cc(C)nc(-n3nc(C)cc3C)n2)cc1` was tested, and the inhibition was 49% (active). For `O=C(CN1C(=O)COc2ccccc21)Nc1ccc(F)cc1`, the inhibition was 6.81%. For `O=C(CN1CCN(S(=O)(=O)c2ccc(F)cc2)CC1)Nc1ccccc1F`, the inhibition was 2.85%. `O=S(=O)(NCc1ccccn1)c1ccc(F)cc1` gave an inhibition of 0.49%. For `CCC(C)NC(=O)N[C@@H](CCSC)C(=O)O` (some centres not stated), the inhibition was -2.48%. With `Cc1cc(C)cc(OCc2nnc(SCC(=O)OC3CCCCC3)o2)c1` the inhibition was 1.45%. With `Cc1ccc(-c2c3c(=O)n(C)c(=O)n(C)c3cn2-n2cnnc2)cc1` the inhibition was 30.5% (active). In the case of `COc1cccc(C(=O)Nc2c3c(nn2-c2cccc(C)c2C)CS(=O)(=O)C3)c1OC`, the inhibition is reported as 29.9% (active). In the case of `Cc1ccc(S(=O)(=O)n2nc(OC(=O)C(C)(C)C)cc2N)cc1`, the inhibition is reported as -1.76%. `Cc1nnc(SCc2cc(=O)[nH]c(N3CCN(Cc4ccccc4)CC3)n2)s1` was tested, and the inhibition was -7.09%. `CC1(C)Cc2c(C#N)c(SCc3nc4ccccc4[nH]3)nc(N3CCOCC3)c2CO1` was tested, and the inhibition was 28.9% (active). For `COc1ccccc1-n1nnnc1S(=O)(=O)Cc1ccc(Cl)cc1`, the inhibition was 29.9% (active). Molecule `C[N+](C)(C)CCOP(=O)([O-])OC[C@H](O)CO` has an inhibition of -4.74%. In the case of `COCCNc1nc(-n2nc(C)cc2C)nc2sc3c(c12)CCCC3`, the inhibition is reported as 22.7%. In the case of `Cc1ccc(C(c2nnnn2C(C)(C)C)N2CCc3ccccc3C2)cc1` (configuration not stated), the inhibition is reported as -3.9%. In the case of `O=C(O)C1CC=C(Cl)CC1C(=O)NCc1ccccc1` (configuration not stated), the inhibition is reported as -3%. Work on `CCOC(=O)N1CCC(NC(=O)CN2C(=O)COc3ccc(C(C)(C)C)cc32)CC1` yielded an inhibition of -7.21%. In the case of `CCn1c(Cc2ccccc2)nnc1SCC(=O)Nc1ccccc1`, the inhibition is reported as -6.68%. For `COc1ccc(N=Cc2c(O)[nH]c3ccccc23)cc1OC`, the inhibition was -3.2%. Work on `CCOC(=O)N1CCC(NC(=O)Cc2cn(C)c3ccccc23)CC1` yielded an inhibition of -14.8%. `C[C@H](NC(=O)OC(C)(C)C)c1nnc(SCC(N)=O)o1` was tested, and the inhibition was -6.77%. Work on `COc1cccc(-c2nc(S(=O)(=O)c3ccccc3)c(N3CCOCC3)o2)c1` yielded an inhibition of 19.7%. For `Cc1ccc(-n2nc(-c3ccco3)cc2C(=O)NCc2cccnc2)cc1`, the inhibition was 30.4% (active). `O=c1c2ccccc2nc(CSc2nnnn2-c2ccccc2)n1-c1ccccc1` showed an inhibition of -9.14%. In the case of `COc1ccc(CCNS(=O)(=O)c2ccc(C(=O)NCc3ccco3)cc2)cc1OC`, the inhibition is reported as -13.4%. For `Cn1c(C(=O)NCCCN2CCN(c3cccc(Cl)c3)CC2)cc2c(=O)n(C)c3ccccc3c21`, the inhibition was 28.9% (active). With `Cc1cc(C)n2nc(C(=O)Oc3ccc4c(c3)OCO4)nc2n1` the inhibition was -5.31%. `Cc1ccc(N(CC(O)CN2CCCC2)S(=O)(=O)c2ccccc2)cc1` (configuration not stated) was tested, and the inhibition was -0.23%. For `CCOc1ccccc1C1CC(c2ccc(Cl)cc2)Nc2nc(N)nn21` (configuration not stated), the inhibition was 4.62%. For `Cc1cccc(CSc2nnc(Cn3c(=O)sc4ccccc43)n2C)c1`, the inhibition was -7.45%. `Cc1cccc(NC(=O)CN2CCCN(S(=O)(=O)c3ccc(Br)s3)CC2)c1` gave an inhibition of 12.7%. `CCOc1ccc(Nc2oc(Cc3ccccc3)nc2C#N)cc1` showed an inhibition of -1.52%. `Nc1nonc1-c1nc2ccccc2n1CCC(=O)O` showed an inhibition of 7.28%. For `O=S(=O)(c1ccccc1)N(CC(O)CN1CCCCC1)c1ccccc1` (configuration not stated), the inhibition was -17.2%. `COc1ccc(S(=O)(=O)N(C)CC(=O)Nc2ccc3c(c2)OCCO3)cc1OC` gave an inhibition of 10.4%. In the case of `CC[C@]1(O)CC2CN(CCc3c([nH]c4ccccc34)[C@@](C(=O)OC)(c3cc4c(cc3OC)N(C=O)[C@H]3[C@@](O)(C(=O)OC)[C@H](OC(C)=O)[C@]5(CC)C=CCN6CC[C@]43[C@@H]65)C2)C1` (some centres not stated), the inhibition is reported as 71.9% (active). With `Cc1noc(C)c1S(=O)(=O)NCCc1ccc(S(N)(=O)=O)cc1` the inhibition was -6.61%. In the case of `CCOC(=O)N1CCN(S(=O)(=O)c2ccc(C(=O)Nc3ccc(F)cc3F)cc2)CC1`, the inhibition is reported as 38.3% (active). For `CCN(Cc1nc2ccccc2c(=O)[nH]1)Cc1cc(=O)oc2cc(C)c(C)cc12`, the inhibition was -2.39%. Molecule `COCCN1Cc2cccc(C(=O)Nc3ccccc3OC)c2C1=O` has an inhibition of 8.66%. With `CCCCCCC(=O)N(O)C1CC(=O)N(c2ccccc2)C1=O` (configuration not stated) the inhibition was 29% (active). `O=C(CCSCCc1ccccn1)Nc1nccs1` was tested, and the inhibition was -8.42%. `O=C(CN1CCN(S(=O)(=O)/C=C/c2ccccc2)CC1)NC(=O)NCc1ccco1` gave an inhibition of 4.51%. Molecule `O=C(CN1C(=O)CSc2ncccc21)N1CCOCC1` has an inhibition of 16.6%. `O=C(Nn1cc(C(=O)N2CCN(c3ccccc3F)CC2)c2ccccc2c1=O)c1cnccn1` gave an inhibition of 3.04%. For `O=C(CSc1nnc(-c2cccnc2)n1Cc1ccco1)c1ccc(Cl)cc1`, the inhibition was 11%. `Cc1ccc(SCc2cc(=O)[nH]c(N3CCCCC3)n2)cc1` was tested, and the inhibition was 2.38%.
